A number with no mark means an inactive call.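 How the source made its calls: active = AUC reduced over 20% with Padj below 0.05 in at least 2 of 3 replicates; inactive = otherwise.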
Tests used:
Roseburia intestinalis = assay: growth AUC relative to DMSO control (median of replicates) (fraction); higher = more growth (less inhibition), active = hit call of the paper; conditions: 20 µM; 24 h
Method in brief: (§1)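 Gut bacterial monocultures in mGAM were treated with 20 µM compound (1% DMSO) and grown anaerobically at 37 °C in round-bottom 96-well plates from OD600 0.05. OD600 was read hourly for 24 h, with the minimum OD set to 0. Area under the growth curve was normalised to the plate median of solvent-only wells, or to row and column medians on the industrial chemical plate. Each value is the median of three biological replicates, each grown on a separate day.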

Streptococcus salivarius = assay: as above; conditions: 20 µM; 24 h
Method in brief: as §1

| SMILES | growth AUC (Roseburia intestinalis) | growth AUC (Streptococcus salivarius) |
| --- | --- | --- |
| CC1=C(c2ccccc2)C(=O)N(C(C)(C)c2cc(Cl)cc(Cl)c2)CO1 | 1.03 | 0.979 |
| Cc1cc(CC(C)CC(C)(C)C)n(O)c(=O)c1.NCCO (configuration not stated) | 0.995 | 1.02 |
| CSc1nc(NC2CC2)nc(NC(C)(C)C)n1 | 0.981 | 1 |
| CNC(=O)Sc1ccc(OS(C)(=O)=O)cc1 | 0.992 | 0.937 |
| Cn1cc(C(=O)Nc2ccccc2-c2cc(F)c(F)c(F)c2)c(C(F)F)n1 | 0.997 | 0.966 |
| CNC(=O)/C(=N/OC)c1ccccc1CO/N=C(C)/C(=N/OC)C(/C)=N/OC | 1.01 | 1.01 |
| [O-][n+]1nc(-n2ccnc2)nc2ccc(Cl)cc21 | 0.984 | 1 |
| COc1nc(OC)nc(C(=O)c2cccc(F)c2N(C)S(=O)(=O)C(F)F)n1 | 1.01 | 1.02 |
| CCCCCCCCOC(=O)COc1cc(Cl)c(Cl)cc1Cl | 0.953 | 0.875 |
| CNC(=O)Nc1nc2ccccc2s1 | 0.983 | 0.965 |
| C=CCc1ccc(OC)c(OC)c1 | 1.03 | 1.02 |
| CCc1cccc(CC)c1N(COC)C(=O)CS(=O)(=O)[O-].[Na+] | 1.03 | 0.964 |
| CC1(C)C(=O)Oc2ccc(OS(C)(=O)=O)cc21 | 1.02 | 1.02 |
| Cc1[nH]oc(=O)c1N=Nc1ccccc1Cl | 0.938 | 0.982 |
| N#CC(=NOCC1OCCO1)c1ccccc1 | 0.968 | 0.976 |
| CC(C)(c1ccc(O)cc1)c1ccc(O)cc1 | 1.06 | 1.01 |
| CCCCCCCC/C=C\CCCCCCCCCCCCC | 1.07 | 1.03 |
| CCOc1nc(F)cc2nc(S(=O)(=O)Nc3c(Cl)cccc3C(=O)OC)nn12 | 1.04 | 1.01 |
| COCCCNc1nc(NC(C)C)nc(SC)n1 | 0.995 | 0.969 |
| CCOC(=O)/C(Cl)=C/c1cc(N2C(=O)C3=C(CCCC3)C2=O)ccc1Cl | 0.981 | 0.96 |
| c1ccc2c(c1)Cc1ccccc1-2 | 1 | 0.985 |

| SMILES | growth AUC (Roseburia intestinalis) | growth AUC (Streptococcus salivarius) |
| --- | --- | --- |
| CCC(C)Nc1nc(N)nc(Cl)n1 (configuration not stated) | 0.998 | 0.987 |
| Cc1cc(C)cc(OCC(C)Nc2nc(N)nc(C(C)(C)F)n2)c1 (configuration not stated) | 0.971 | 0.967 |
| C#CCN(C)c1c(C#N)cnn1-c1nn2c(c1Cl)CCCC2 | 1.02 | 1.03 |
| CC1COc2ccccc2N1C(=O)C(Cl)Cl (configuration not stated) | 0.92 | 0.944 |
| Cc1cccc(C)c1N(CCSCC(O)C(=O)[O-])C(=O)CO.[Na+] (configuration not stated) | 1.02 | 0.97 |
| O.O.O=[N+]([O-])c1ccc([O-])cc1.[Na+] | 0.999 | 1.05 |
| O=[N+]([O-])c1ccc(Oc2c(Cl)cc(Cl)cc2Cl)cc1 | 1.02 | 1.03 |
| CC(C)c1ccccc1 | 0.991 | 0.968 |
| FC(F)(F)/N=C1\SC(=Nc2ccccc2)N(c2ccccc2)\C1=N\C(F)(F)F | 0.922 | 0.946 |
| CCCN(CCOc1c(Cl)cc(Cl)cc1Cl)C(=O)NC=O | 0.979 | 0.993 |
| c1ccc(Sc2ccccc2)cc1 | 1.13 | 0.994 |
| CC(C)(NC(=O)C(Br)C(C)(C)C)c1ccccc1 (configuration not stated) | 0.964 | 0.96 |
| CCNc1nc(NC(C)CC)nc(OC)n1 (configuration not stated) | 1.07 | 1.02 |
| CCOC(=O)Nc1cccc(OC(=O)Nc2cccc(C)c2)c1 | 0.912 | 0.971 |
| CCOC(=O)C1=NOC(c2ccccc2)(c2ccccc2)C1 | 1.01 | 0.959 |
| c1ccc2cc3ccccc3cc2c1 | 0.933 | 0.919 |
| O=c1cccc2n1CCn1c-2cccc1=O | 0.991 | 1.02 |
| CSc1nnc(C(C)(C)C)c(=O)n1/N=C/C(C)C | 1.07 | 1 |
| COC(=O)c1cccc(C)c1S(=O)(=O)NC(=O)Nc1nc(OCC(F)(F)F)nc(N(C)C)n1 | 0.984 | 0.984 |
| CC(=O)Nc1cc(NS(=O)(=O)C(F)(F)F)c(C)cc1C | 1.02 | 1 |
